# From the supplement of paper PMC12350171
# Counter-ions that a name gives are not always drawn. Unmarked numbers belong to inactive results.
# Tests used:
# Conditions in all cases: 20 µM
# [1] = test system: Salmonella enterica typhimurium; assay: growth AUC normalised to DMSO control (fraction of control); higher = less growth inhibition, active = hit call of the paper
# In short: (§1)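 After two anaerobic passages, pathogens were added at a starting OD578 of 0.01 to pre-reduced mGAM plates holding compound at 20 μM with 1% DMSO; hemin and NAD were supplemented for Haemophilus parainfluenzae. Sealed with breathable membranes, plates were read at OD578 hourly for 24 h, in three biological replicates. The trapezoidal rule, applied up to the exponential-to-stationary transition, gave the growth-curve AUC, which was normalised to DMSO controls on the same plate.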
# [2] = test system: Shigella flexneri; assay: as above
# In short: as §1
# [3] = test system: Vibrio cholerae; assay: as above
# In short: as §1
# [4] = test system: Yersinia pseudotuberculosis; assay: as above
# In short: as §1
# [5] = test system: P. vulgatus RND KO; assay: growth AUC normalised to DMSO control (median) (fraction of control); higher = less growth inhibition, active = hit call of the paper
# In short: (§2)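 Anaerobic growth was tracked hourly at OD578 for 24 h in 96-well plates of mGAM seeded at OD578 0.01 with each approved-drug library compound at 20 μM and 1% DMSO. Strains had first been passaged twice overnight without oxygen. Three biological replicates were run. The reported median is the area under the curve, calculated by the trapezoidal rule on curves truncated at entry into stationary phase and normalised to vehicle wells on the same plate.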
# [6] = test system: P. vulgatus WT; assay: as above
# In short: as §2
# [7] = test system: S. enterica typhimurium WT; assay: as above
# In short: as §2
# [8] = test system: S. enterica typhimurium tolC KO; assay: as above
# In short: as §2
# 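Throughout, for growth AUC normalised to DMSO control (median): active when median AUC fell below 0.1.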
Structure (SMILES),growth AUC normalised to DMSO control [1],growth AUC normalised to DMSO control [2],growth AUC normalised to DMSO control [3],growth AUC normalised to DMSO control [4],growth AUC normalised to DMSO control [5],growth AUC normalised to DMSO control [6],growth AUC normalised to DMSO control [7],growth AUC normalised to DMSO control [8]
COC(=O)Nc1nc2cc(C(=O)c3ccc(F)cc3)ccc2[nH]1 [Flubendazol],1.02,0.994,0.993,0.994,1.04,1.07,1.01,1
CCn1cc(C(=O)O)c(=O)c2cc(F)c(N3CCNCC3)nc21 [Enoxacin],0.00943 (active),0.0451 (active),0.033 (active),0.0435 (active),0.136,0.419,0.00979 (active),0.00708 (active)
CCN(CC)CCCC(C)Nc1c2ccc(Cl)cc2nc2ccc(OC)cc12 (stereo not given) [Quinacrine dihydrochloride hydrate],0.957,0.933,1.04,0.996,1.01,0.986,0.99,0.978
Nc1ccn([C@H]2CC[C@@H](CO)O2)c(=O)n1 [Zalcitabine],1.02,1.02,1.06,1.04,1.04,1.06,1,1.01
CC(=O)N(CC(C)C(=O)O)c1c(I)cc(I)c(N)c1I (stereo not given) [Iocetamic acid],0.985,0.948,0.939,0.99,0.984,0.974,0.989,0.988
C[C@H](CCC(=O)O)[C@H]1CC[C@H]2[C@@H]3C(=O)C[C@@H]4CC(=O)CC[C@]4(C)[C@H]3CC(=O)[C@]12C [Dehydrocholic acid],0.98,0.968,0.983,0.957,1.01,0.983,0.999,0.66
CCCCOc1cc(C(=O)OCCN(CC)CC)ccc1N [Benoxinate hydrochloride],1,0.991,0.936,0.992,1,0.977,0.978,0.991
CC(=O)c1ccc2c(c1)N(CCCN1CCC(CCO)CC1)c1ccccc1S2 [Piperacetazine],0.971,1.05,1.03,1.01,1.01,1.02,1,0.948
COc1ccc(C(=O)c2ccccc2)c(O)c1 [Oxybenzone],1.03,1.03,1,1,1.05,1.06,1,0.954
CC(CN(C)C)CN1c2ccccc2Sc2ccccc21 (stereo not given) [Trimeprazine tartrate],0.988,0.952,0.895,0.999,0.799,0.792,1,0.972
CC(=O)SCC(Cc1ccccc1)C(=O)NCC(=O)OCc1ccccc1 (stereo not given) [Racecadotril],1,1,1,1.01,1.06,1.05,1,0.963
NC1CCN(c2c(F)cc3c(=O)c(C(=O)O)cn(C4CC4)c3c2Cl)C1 (stereo not given) [Clinafloxacin],0.00836 (active),0.0463 (active),0.023 (active),0.0284 (active),0.0165 (active),0.0148 (active),0.00822 (active),0.00725 (active)
CCCCC(CC)CNC(=N)NC(=N)NCCCCCCNC(=N)NC(=N)NCC(CC)CCCC (stereo not given) [Alexidine dihydrochloride],0.981,0.833 (active),0.924,0.731 (active),0.0131 (active),0.00943 (active),0.977,0.964
Cc1c(C)c2c(c(C)c1O)CCC(C)(COc1ccc(CC3SC(=O)NC3=O)cc1)O2 (stereo not given) [Troglitazone],0.992,0.97,0.986,0.974,0.839,0.892,0.997,0.97
O=C(O)CCC(=O)c1ccc(-c2ccccc2)cc1 [Fenbufen],0.999,0.99,0.87,0.986,1.01,0.994,1,0.993
